These results are taken from PubChem BioAssay AID1209 (Sanford-Burnham Center for Chemical Genomics, 2008).

Hit rate of the full screen: of about 190,000 compounds, about 810 (0.43%) were called active. No stated cut-off is given here; in the data, active means inhibition above about 50%; inactive means the rest. For the sample, actives were picked, then their nearest neighbours and some compounds at random.

In the experiment the target is Mannose-6-phosphate isomerase (Homo sapiens) (UniProt P34949). Put plainly: MPI enzyme activity inhibition – biochemical, fluorescence intensity, coupled assay, primary screen (AID 1209).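 Further: plate controls were DMSO vehicle for no effect and wells lacking substrate for full effect.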 To be noted: purified PMI enzyme, at 20 µM, hits give high values.
Mannose-6-phosphate isomerase (Homo sapiens), sequence (P34949 whole entry, looked up): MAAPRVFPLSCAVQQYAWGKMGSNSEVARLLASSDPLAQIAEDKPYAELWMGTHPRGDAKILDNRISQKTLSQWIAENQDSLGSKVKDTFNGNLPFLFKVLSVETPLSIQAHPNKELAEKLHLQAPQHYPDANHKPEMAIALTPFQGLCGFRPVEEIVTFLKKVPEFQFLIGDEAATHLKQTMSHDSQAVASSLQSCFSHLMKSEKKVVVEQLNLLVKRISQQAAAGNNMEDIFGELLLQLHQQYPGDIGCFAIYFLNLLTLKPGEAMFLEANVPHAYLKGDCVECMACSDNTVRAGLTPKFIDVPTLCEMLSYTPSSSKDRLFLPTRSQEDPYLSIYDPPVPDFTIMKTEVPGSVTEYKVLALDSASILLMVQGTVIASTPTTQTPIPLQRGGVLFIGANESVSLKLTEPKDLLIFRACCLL
In the case of `CC1(C)C2CCC1(CS(=O)(=O)N1CCOCC1)C(=O)C2` (centres undefined), the inhibition was 7.9% (inactive). Then `O=C(Nc1ccccc1OC(F)F)c1ccccc1`, with 10.6% (inactive). `CC(=O)Nc1ccc(/C=N/Nc2nc3ccccc3[nH]2)cc1`: the inhibition was 20.8% (inactive).

`Cc1ccccc1C(=O)Nc1sc(C)c(C)c1C(=O)c1ccccc1`: the inhibition was 13.9% (inactive). With `Cc1ccc(CN2CCN(/N=C/c3cccnc3)CC2)cc1`, the inhibition was 17.9% (inactive). As for `O=C(COC(=O)c1ccc(S(=O)(=O)N2CCCC2)cc1)Nc1cccnc1Cl`, the inhibition is -7.2% (inactive). Under `COc1cc(O)c(C(C)=O)cc1OC` stands -15.9% (inactive); under `O=C1c2ccccc2C(=O)c2c1oc(C(F)(F)F)c2C(=O)c1ccccc1`, -31.5% (inactive); under `CCOc1ccccc1-c1c2cc(O)c(=O)cc-2oc2cc(O)c(O)cc12`, 46.2% (inactive).

Take `Cc1cc(N2CCOCC2)nc2ccc(NC(=S)N3CCN(c4ccccc4)CC3)cc12`: the inhibition is 22.5% (inactive). Under `CCOC(=O)Cc1csc(NC(=O)c2cc(=O)c3ccccc3o2)n1` stands -7.8% (inactive); under `CCOC(=O)c1sc(NC(=O)CSc2nc(C)cc(-c3ccccc3)n2)c(C#N)c1C`, 61.2% (active). Under `COc1ccc(OC)c(NC(=O)CN2C(=O)C3(OCCCO3)c3ccccc32)c1` stands 11% (inactive); under `Cc1ccc(CNC(=O)c2cncc(Br)c2)cc1`, 10.4% (inactive). On to `Oc1ccc(CN2CCCCC2)c2cccnc12`, for which the inhibition was 43.3% (inactive).

On to `CCC1(C)SC(N)=NN1C(C)=O` (centres undefined), for which the inhibition was 7.1% (inactive). Then `O=S(=O)(c1ccc2c(c1)oc1ccccc12)N1CCOCC1`, with 9.1% (inactive); and `CN1/C(=N\O)c2cccc3cccc1c23`, with 5.7% (inactive). `C[C@]12CC[C@@H]3c4ccc(O)cc4CC[C@H]3[C@@H]1CC[C@@H]2O`: the inhibition was -5.7% (inactive). Then `CCN(CC)c1ccc(/C=N/Nc2nc3ccccc3[nH]2)cc1`, with 53% (active); and `COc1ccccc1Sc1ccccc1/C=N/NC(N)=O`, with 2.1% (inactive). Then `COC(=O)C(N)Cc1ccc(O)c(O)c1` (centres undefined), with 56.9% (active). For `C=CCOC(=O)C1=C(C)NC(=S)NC1/C=C/c1ccccc1` (centres undefined), the inhibition is 2.3% (inactive). Under `CC(NC(=O)NC12CC3CC(CC(C3)C1)C2)c1ccc2c(c1)OCO2` (centres undefined) stands -7.3% (inactive); under `CC(C)c1ccc(C2CC(=O)N3CN(Cc4ccco4)CSC3=C2C#N)cc1` (centres undefined), 52.6% (active); under `CC(C)CN=Cc1c(O)c([N+](=O)[O-])cc2oc3c(c12)CCCC3`, 53.1% (active). Under `N#Cc1c(SCC(N)=O)nc(-c2ccccc2)c2c1CCCC2` stands -2.9% (inactive); under `Cc1ccc(Cl)cc1N1CCN(C(=O)CN2C(=O)c3cccc4cccc2c34)CC1`, 12.6% (inactive); under `Cc1ccsc1/C=C/c1ccc2cccc(O)c2n1`, -6.3% (inactive). As for `O=C(Nc1ccc2c(c1)OC1(CCCC1)O2)C1CC1`, the inhibition is 0.2% (inactive). Under `COc1ccccc1-n1c(SCC(=O)NC2CCS(=O)(=O)C2)nc2cc([N+](=O)[O-])ccc21` (centres undefined) stands 5.5% (inactive); under `Cc1c(N=c2scc(-c3ccccc3)n2C)c(=O)n(-c2ccccc2)n1C`, -16.2% (inactive); under `COc1cccc(C=Nc2cc(C)cc(C)c2)c1O`, -1.7% (inactive).

On to `COc1ccc(S(=O)(=O)n2nc(OC(C)=O)cc2N)cc1`, for which the inhibition is -1.2% (inactive). On to `COc1ccc(/C=C/C(=O)OCC(=O)Nc2c(C)cccc2C)cc1`, for which the inhibition is -7.6% (inactive).

`COc1ccc2c(c1OC)C(=O)N(c1nccs1)C2`: the inhibition was 6.6% (inactive). With `Cn1c(=O)oc2cc(S(=O)(=O)N3CCC(C(=O)NCc4ccc(F)cc4)CC3)ccc21`, the inhibition was 4.5% (inactive).

Turning to `COc1ccccc1C1=Nn2c(COc3ccccc3)nnc2SC1`, the inhibition is 67.8% (active). Consider `CCCCCc1nc2sc3c(c2c(=O)n1N)CCC3`, for which the inhibition was -5.8% (inactive). Under `CCC(CC)c1nc(C#N)c(NCc2ccccc2)o1` stands 5.4% (inactive); under `Cc1c(-c2ccccc2)[n+](=O)c(-c2ccc(Cl)cc2)c(C)n1[O-]`, 4.1% (inactive); under `CC(C)C(C)NC(=O)COC(=O)c1cccc(C(=O)OCC(=O)NC(C)C(C)C)n1` (centres undefined), 21.9% (inactive). Turning to `CCOc1cc(CNc2ncn[nH]2)ccc1OCC(=O)NC(C)(C)C`, the inhibition is 7% (inactive). Consider `COc1ccc2ccccc2c1C1CC(=O)N2CN(Cc3ccco3)CSC2=C1C#N` (centres undefined), for which the inhibition was 46.4% (inactive). In the case of `Nc1ccc(N2CCCCCC2)cc1`, the inhibition is -3.3% (inactive). Then `CCc1cccc(CC)c1-n1c(SCC(=O)c2c(N)n(C)c(=O)n(C)c2=O)nnc1-c1cccnc1`, with 17.2% (inactive). As for `Cc1nc2c(C(=O)NCCc3ccccc3)c[nH]n2c(=O)c1Cl`, the inhibition is 60.3% (active).

Regarding `CCCCN1C(=O)Cc2c1nc(N)c1c(N)nc(N(CCC)CCC)c(C#N)c21`, the inhibition is 21.8% (inactive). Then `COc1cc2nc(CN(C)Cc3ccc(Cl)cc3)[nH]c(=O)c2cc1OC`, with 5.6% (inactive); and `O=C(O)/C=C/C(=O)Nc1ccccc1C(=O)OCC(=O)c1ccc2c(c1)OCCO2`, with 108% (active); and `COc1cc(/C=C/C(=O)CC(=O)/C=C/c2ccc(O)c(OC)c2)ccc1O`, with 5.3% (inactive).

On to `CC(=O)Nc1cccc(Oc2ncnc3scc(-c4ccc(C(C)C)cc4)c23)c1`, for which the inhibition was 12.9% (inactive). Then `CCNC(=S)N(Cc1ccco1)Cc1cc2cc3c(cc2[nH]c1=O)OCCO3`, with 17.8% (inactive). Take `CCOc1ccc(Cn2nnc(C(=O)Nc3cc(C)cc(C)c3)c2N)cc1`: the inhibition was 18.5% (inactive). Regarding `O=c1c(O[C@@H]2O[C@H](CO)[C@H](O)[C@H](O)[C@H]2O)c(-c2ccc(O)c(O)c2)oc2cc(O)cc(O)c12`, the inhibition is 61.3% (active). Turning to `Cc1cc(C)cc(N(C(=O)CNS(=O)(=O)c2ccccc2)C(C(=O)NCc2ccccc2)c2ccc(C)o2)c1` (centres undefined), the inhibition was 18.8% (inactive).

In the case of `CCCCN(C(=O)c1ccc(S(=O)(=O)N(C)C)cc1)c1nc2ccccc2s1`, the inhibition was 11.7% (inactive).

Regarding `Cc1cccc(CN2CCN(CC(=O)NCc3cccs3)C2=O)c1`, the inhibition is -8.2% (inactive). Under `CN(Cc1cccnc1)C(=O)CNC(=O)c1ccc(Cl)cc1Cl` stands -2.4% (inactive); under `CCCCNc1nc(NC)nc(Cl)c1SC`, 0.4% (inactive).

Regarding `O=C(c1cnc2sccn2c1=O)N(Cc1ccccc1)c1ccccn1`, the inhibition is 14.3% (inactive).

As for `O=C(CCCOc1ccccc1)N1CCN(c2ccccn2)CC1`, the inhibition is 0.9% (inactive).

With `CN=c1scc(-c2ccccc2F)n1/N=C/c1ccc[nH]1`, the inhibition was -16.2% (inactive).

Take `Cc1ccccc1NC(=O)C(NS(=O)(=O)c1ccc2c(c1)c(=O)n(C)c(=O)n2C)c1ccccc1` (centres undefined): the inhibition was -1.4% (inactive). As to `O=C(Nc1cc(N2CCOCC2)ncn1)NC1(C(F)(F)F)Oc2ccccc2O1`, the inhibition is 35.5% (inactive). Under `O=C(CN1C(=O)NC2(CCc3ccccc3C2)C1=O)Nc1ccc(Cl)cc1F` (centres undefined) stands 8.5% (inactive). `CC(C)C[C@H](NS(=O)(=O)c1ccc(Br)cc1)C(=O)O`: the inhibition is 5.2% (inactive). Under `O=C(NCC(c1ccco1)N1CCN(c2ccccc2F)CC1)OCc1ccccc1` (centres undefined) stands 18% (inactive). Then `COc1cc(C(=O)NNC(=O)c2ccc(NC(C)=O)cc2)cc(OC)c1OC`, with -4.2% (inactive); and `COc1cc(CNc2ccc3[nH]c(=O)[nH]c3c2)cc(Br)c1OCC(=O)NC(C)(C)C`, with 29.5% (inactive).

Consider `Cc1nnsc1SCC(=O)O`, for which the inhibition is -12.4% (inactive). Under `COCCCN=C(c1ccco1)n1c(=S)nc(-c2ccco2)n(CCCOC)c1=S` stands 52.4% (active); under `N#CC1=C2SCN(Cc3ccco3)CN2C(=O)CC1c1cccc2ccccc12` (centres undefined), 55% (active); under `CCCOc1ccc(CNC(=S)NCc2ccc(OC(C)C)cc2)cc1`, 6.1% (inactive). Under `CC1=C/C(=N\OC(=O)/C=C/c2ccccc2)C(C)=CC1=O` stands 3.5% (inactive); under `Cc1cc(C)n2nc(C(=O)OCCOc3ccc(Br)cc3)nc2n1`, 7.1% (inactive); under `COC(=O)[C@@]1(Cc2ccc(F)cc2)[C@H]2c3cc(C(=O)N4CCCC4)n(CCc4ccc(O)c(O)c4)c3C[C@H]2CN1C(=O)c1ccccc1`, 50.8% (active).

In the case of `Cc1ccc(-c2nnc(-c3ccc(NC(=O)c4ccco4)cc3)o2)cc1`, the inhibition was 75.9% (active). Under `Fc1ccc(C2CCCN2Cc2nc(Cc3ccccc3)no2)cc1` (centres undefined) stands -7% (inactive).

As to `CCOc1ccccc1NC(=O)C1CCN(S(=O)(=O)c2c(C)nn(C)c2C)CC1`, the inhibition is 112% (active).

Turning to `CC1(C#CC[N+]2(C)CCCCC2)CCC2C(O1)c1ccccc1OC2(C)C` (centres undefined), the inhibition was 105% (active). On to `COc1ccc(/C=N/NC(=S)Nc2ccccc2[N+](=O)[O-])cc1O`, for which the inhibition was 9% (inactive). Under `COc1ccc(N2C(=O)/C(=C/N(C)C)NC2=S)cc1` stands 6.1% (inactive). Under `O=C(c1cc2nc(-c3ccco3)cc(C(F)(F)F)n2n1)N1CCCCCC1` stands -12.3% (inactive). Then `CN(CCC1CCOCC1)C(=O)CC1C(=O)NCCN1C/C=C/c1ccccc1` (centres undefined), with 5.6% (inactive).

As for `COc1ccc(OCC(=O)O/N=C(\N)Cc2cccs2)cc1`, the inhibition was 3.7% (inactive). As for `COc1cc2c(=O)c(-c3ccc(O)cc3)coc2cc1OC1OC(CO)C(O)C(O)C1O` (centres undefined), the inhibition is 3.2% (inactive). Then `CCOc1ccc(NC(=S)Nc2ccc(OCC)cc2)cc1`, with 7.6% (inactive); and `COc1ccc(NC(=O)CSc2nc3c(c(-c4cccs4)c2C#N)CN(C)CC3)cc1OC`, with 59.8% (active). Under `CN(C(=O)c1ccccn1)C1(C(=O)NC2CCCCC2)CCCCC1` stands -7.7% (inactive); under `COCCNC(=O)/C(C#N)=C\c1ccc(CNS(=O)(=O)c2ccc(C)cc2)o1`, 6.2% (inactive).

`CCOC(=O)N1CCN(Cc2ccccc2Cl)CC1`: the inhibition is 4.4% (inactive).

Regarding `CCOc1ccc(C(O)C(CN2CCOCC2)c2ccccc2)cc1` (centres undefined), the inhibition was -4.1% (inactive). In the case of `CCOC(=O)c1sc(NC(=O)c2cc(-c3ccccc3)nc3ccccc23)c(C#N)c1C`, the inhibition was 79% (active). As to `O=[N+]([O-])c1nn(-c2ccccc2)n(O)c1=NCCc1ccccc1`, the inhibition was -5.6% (inactive).

For the compound `CCOC(=O)C1CC(c2ccccc2)=NNC1=O` (centres undefined), the inhibition is -6.5% (inactive).

Take `CNc1nc(-c2ccccc2)[n+](-c2ccc(C)cc2)s1`: the inhibition is 89.5% (active).

As to `Cc1cc(C)n2ncnc2n1`, the inhibition was 5.9% (inactive). Under `O=C(NCc1ccccc1)c1cnc(-c2ccccn2)nc1C(F)(F)F` stands -3.7% (inactive).
